Screening results as filed in PubChem.
hcDAF-12 act: H. contortus DAF-12 nuclear receptor activators, primary screen, cell-based, luminescence, HEK293, lit1-tk-luc reporter; activation, % at 6.8 µM; hit rate 1.4% among 370,000; AID 652067, 2013; HEK293 hcDAF-12 lit1-tk-luc reporter; 0% DMSO, 100% Δ7-dafachronic acid;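 active means activation above the mean of all tested compounds plus 3 SD, cut at about 5.5% in these data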
SMARCA2 activ: SMARCA2 (BRM) function activators, primary screen, cell-based, luminescence, high throughput. MG213 cells, MMTV-luciferase reporter, dexamethasone, overnight. activation, % at 9.1 µM. hit rate 1% among 370,000. AID 652017, 2013; in the data active means activation above about 7.8%
DAX1 inh-1: DAX1 (NR0B1) inhibitors, primary screen, cell-based, HEK293, Gal4-DAX1, luciferase luminescence. Nuclear receptor subfamily 0 group B member 1 (Homo sapiens), P51843. HEK293 Gal4-DAX1 luciferase reporter. inhibition, % at 6.75 µM. hit rate 0.99% among 340,000;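 active means inhibition above the mean over all tested compounds plus 3 SD, cut at about 4.2% in these data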;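 further: inhibition shows as a rise in luminescence from relieved DAX1 repression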
ssDAF12 agonist: S. stercoralis DAF-12 nuclear receptor activators, primary screen, cell-based, luminescence, HEK293, GRIP1 co-expression, lit1-tk-luc | HEK293 ssDAF-12/GRIP1 lit1-tk-luc reporter; % of 3 µM dafachronic acid response | activation, % at 6.8 µM | hit rate 1% among 370,000 | AID 652126, 2013;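 active means activation above the mean over all tested compounds plus 3 SD, cut at about 0.9% in these data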
DAX1 inh-2: DAX1 (NR0B1) inhibitors on StAR promoter, primary screen, cell-based, luminescence, SF-1 (NR5A1), full-length DAX-1; HEK293T StAR-luciferase reporter, SF-1/DAX-1 repression relief; inhibition, % at 6.8 µM; hit rate 1.1% among 370,000;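 active means inhibition above the mean over all tested compounds plus 3 SD, cut at about 3.6% in these data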;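 further: higher inhibition means more luminescence from relief of DAX-1 repression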
hgDAF-12 ag: H. glycines DAF-12 receptor agonists, primary screen, cell-based, luminescence, HEK293, GAL4 fusion, UAS-luciferase | Nuclear hormone receptor DAF-12 (Heterodera glycines), GAL4 fusion | activation, % at 6.8 µM | HEK293 GAL4-hgDAF12 UAS-luciferase reporter, agonist luminescence; normalized to butyrate control | hit rate 1.8% among 370,000;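 active means activation above a cutoff set at the mean of all screened compounds plus 3 SD, cut at about 10% in these data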
LXRb hcDAF ctr: LXR agonists, Gal4 luciferase reporter, confirmation, counter-screen for hcDAF-12 agonist project, cell-based, luminescence, HEK293, H. contortus campaign; shares compounds with hcDAF-12 act; HEK293 Gal4-LXR tk-luc reporter, 24 h; normalized: DMSO 0%, positive control 100%; activation, % at 6.8 µM; 3,400 tested, under 10 active;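 active means mean percent activation of the reporter above a cutoff set as the average over tested compounds plus their standard deviation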
Target sequence (P55055 whole entry, looked up, the tested form may be a part): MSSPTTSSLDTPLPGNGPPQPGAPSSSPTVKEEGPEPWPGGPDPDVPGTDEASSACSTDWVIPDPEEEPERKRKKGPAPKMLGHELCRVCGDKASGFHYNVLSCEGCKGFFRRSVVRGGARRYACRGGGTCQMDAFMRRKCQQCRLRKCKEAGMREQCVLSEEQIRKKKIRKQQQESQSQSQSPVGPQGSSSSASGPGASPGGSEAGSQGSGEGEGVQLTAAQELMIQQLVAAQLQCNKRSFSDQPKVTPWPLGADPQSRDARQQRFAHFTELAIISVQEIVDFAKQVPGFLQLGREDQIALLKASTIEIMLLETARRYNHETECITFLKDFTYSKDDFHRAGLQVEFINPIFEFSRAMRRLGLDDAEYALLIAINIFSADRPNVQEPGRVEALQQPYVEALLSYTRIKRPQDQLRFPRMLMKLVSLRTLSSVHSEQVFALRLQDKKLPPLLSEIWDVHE
hcDAF12 conf: H. contortus DAF-12 receptor agonists, confirmation, cell-based, luminescence, HEK293, lit1-tk-luc, triplicate; shares compounds with hcDAF-12 act; HEK293 hcDAF-12 lit1-tk-luc reporter; % of Δ7-dafachronic acid response; activation, % at 6.8 µM; hit rate 61% among 3,400; AID 743032, 2013;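 active means mean activation across triplicate tests above the threshold derived from the earlier primary screen, cut at about 5.5% in these data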
Each line names hits and unclear results; the compound was inactive in the other large screens (follow-up assays come after a bar, where shown). This is a sample that favours compounds with a hit; in the whole collection about 4.8% have one here.

Fc1ccc(-n2nnc(-c3cnc4ccccc4c3)n2)cc1	hcDAF-12 act 9.6, hgDAF-12 ag 11 | LXRb hcDAF ctr inactive | hcDAF12 conf inactive
O=C(Nc1ccccc1Br)C(=O)N1CCCC1	none
CCSc1nc(-c2ccccc2)c(C#N)c(=O)[nH]1	none
O=C(CNc1cccc2ccccc12)c1ccc([N+](=O)[O-])cc1	hcDAF-12 act 6.8 | LXRb hcDAF ctr inactive | hcDAF12 conf inactive
CC1CCCCN1c1nnc(NC(=O)c2cc(-c3ccc(Br)cc3)on2)s1 (stereo not given)	none
Cc1cc(C)cc(C(=O)Oc2cc(C)[nH]c(=O)c2[N+](=O)[O-])c1	hcDAF-12 act 8.5 | LXRb hcDAF ctr inactive | hcDAF12 conf inactive
CC(=O)c1c(C)[nH]c(C(=O)OCC(=O)Nc2cc(Cl)ccc2[N+](=O)[O-])c1C	hcDAF-12 act 7.0 | LXRb hcDAF ctr inactive | hcDAF12 conf inactive
COc1ccc(NC(=O)Nc2ccc3c(c2)CCC3)cc1OC	none
C/C(C/C(C)=C1/SC(=S)NC1=O)=C1\SC(=S)NC1=O	hcDAF-12 act 6.8 | LXRb hcDAF ctr inactive | hcDAF12 conf inactive
C[C@H](CO)N1C[C@H](C)[C@H](CN(C)C(=O)NC2CCCCC2)Oc2cc(-c3cccnc3)ccc2S1(=O)=O	none
CN(CC(=O)NCc1ccncc1)S(=O)(=O)c1ccc(Cl)cc1	none
c1cncc(CNc2nc(-c3cccnc3)nc3ccccc23)c1	none
CC(Oc1ccc(F)cc1)C(=O)Nc1cc(C(F)(F)F)ccc1-n1cncn1 (stereo not given)	none
COc1ccc(Cl)cc1C(=O)N/N=C/c1ccc(N2CCOCC2)cc1	none
O=C(CSc1nnnn1-c1ccc(C(=O)O)cc1)NC1CCCCC1	none
CCOC(=O)/C(=N\Nc1cc(Cl)ccc1Cl)N1CC(C)OC(C)C1 (stereo not given)	none
Cc1cn([C@H]2C[C@H](O)[C@@H](/C=C/C(=O)NCCc3ccc4ccccc4c3)O2)c(=O)[nH]c1=O	none (no result: DAX1 inh-1)
COCCNC(=O)CN1C(=O)NC2(CCOc3ccccc32)C1=O (stereo not given)	hcDAF-12 act 7.2 | LXRb hcDAF ctr inactive | hcDAF12 conf inactive
COc1ccccc1NC(=O)CSCc1nc2ccccc2[nH]1	hcDAF-12 act 7.0 | LXRb hcDAF ctr inactive | hcDAF12 conf inactive
Oc1oc(-c2ccccc2)nc1C=Nc1cccc2ccccc12	hcDAF-12 act 11.5 | LXRb hcDAF ctr inactive | hcDAF12 conf inactive
OC(c1cccc(CN2CCCCC2)c1)c1ncc(-c2ccccc2Cl)[nH]1 (stereo not given)	none (no result: DAX1 inh-1)
Nc1nc2c(-c3ccc(Br)cc3)nnn2c2ccccc12	hcDAF-12 act 7.7, ssDAF12 agonist 1.0, hgDAF-12 ag 11.2 | LXRb hcDAF ctr inactive | hcDAF12 conf 22.3
CC(C)CN1CCN(C(=O)CCc2nnc(Cc3c[nH]c4ccccc34)o2)[C@@H](C)C1=O	hcDAF-12 act 7.0 | LXRb hcDAF ctr inactive | hcDAF12 conf inactive
Cc1cc(C)cc(NC(=O)Nc2ccc3c(c2)CCC3)c1	none
C[C@@H]1CN([C@@H](C)CO)C(=O)CCCn2nncc2CO[C@@H]1CN(C)C(=O)NC1CCCCC1	none
CCN1CCN(/C=N/c2nc(C)cs2)CC1	hcDAF-12 act 6.8 | LXRb hcDAF ctr inactive | hcDAF12 conf inactive
Cc1cc(C)c2oc(-c3ccc(C)c(NC(=S)NC(=O)c4cccs4)c3)nc2c1	hcDAF-12 act 7.7 | LXRb hcDAF ctr inactive | hcDAF12 conf inactive
COc1ccc(O)c(/C=C(\C#N)C(=O)Nc2ccccn2)c1	hcDAF-12 act 7.9 | LXRb hcDAF ctr inactive | hcDAF12 conf 5.7
CC1CCCC(=NNc2ccc3ccccc3n2)C1 (stereo not given)	hcDAF-12 act 6.7 | LXRb hcDAF ctr inactive | hcDAF12 conf inactive
C[C@H]1CN([C@@H](C)CO)C(=O)CCCn2nncc2CO[C@@H]1CN(C)C(=O)Cc1ccccc1	none
Cc1ccc(-n2c(CNc3cccc(Cl)c3)n[nH]c2=S)cc1	none
CCOC(=O)Cc1csc(NC(=O)c2ccc(C)o2)n1	none
Cc1cc(C)cc(C(=O)NCC(=O)OCC(=O)NC2CC2)c1	none
COC(=O)C1CCN(C(=O)COC(=O)c2cc(-c3ccccc3)nc3ccc(OC)cc23)CC1	none (no result: hcDAF-12 act, SMARCA2 activ, ssDAF12 agonist, DAX1 inh-2, hgDAF-12 ag)
Cc1ccc2nc(NC(=S)NC(=O)c3ccc(OC(C)C)cc3)sc2c1	none
COc1cc(NC(=O)c2cc(C)on2)c(OC)cc1Cl	none (no result: SMARCA2 activ, DAX1 inh-1, DAX1 inh-2)
CCCCNC(=O)C(NC(=O)c1ccc(=O)[nH]c1)C(=O)c1ccccc1 (stereo not given)	none (no result: DAX1 inh-1)
CCCCn1c(NC(=O)c2ccccc2)nc2ccccc21	none
COC(=O)C(NC=O)C(O)(Cc1ccccc1)C(F)(F)F (stereo not given)	hcDAF-12 act 9.7 | LXRb hcDAF ctr inactive | hcDAF12 conf inactive
O=C(O)c1ccc(N=Nc2c(O)ccc3ncccc23)cc1	hcDAF-12 act 6.6, hgDAF-12 ag 11.8 | LXRb hcDAF ctr inactive | hcDAF12 conf 10.2
CN/N=C(\Cc1nc2ccccc2[nH]1)c1ccc([N+](=O)[O-])cc1	hcDAF-12 act 7.0 | LXRb hcDAF ctr inactive | hcDAF12 conf 7.8
CCCSc1nnc(-c2ccccc2N)c(=O)[nH]1	hcDAF-12 act 7.1 | LXRb hcDAF ctr inactive | hcDAF12 conf 7.2
C/C(=N\NC(=O)c1ccccc1NC(=O)c1ccc(Cl)cc1)c1ccncc1	hcDAF-12 act 10.6 | LXRb hcDAF ctr inactive | hcDAF12 conf 5.8
Cc1noc(C)c1C(=O)OCC(=O)Nc1ccc(N2CCOCC2)cc1	none
NC(=O)C1CCCN(C(=S)Nc2cccc3ccccc23)C1 (stereo not given)	hcDAF-12 act 7.7 | LXRb hcDAF ctr inactive | hcDAF12 conf inactive
